From PubChem BioAssay (NCATS) come the findings set out here.

Experiment [1] can be described thus: Primary qHTS for inhibitors of SARS-S pseudo-typed particle cell entry (AID 1479145; note: nearly all actives have a fitted effect of over 45% in size; note: potency is the fitted concentration of half-maximal effect; for activity change, negative = inhibition: series mostly up to about 57 µM). (In general: In qHTS, concentration-response curves come from the screen itself.)
Experiment [2] in a line: Primary qHTS for Huh7 cytotoxicity: counterscreen for inhibitors of MERS-S pseudotyped particle cell entry (AID 1479147).
A short description of experiment [3]: Primary qHTS for inhibitors of MERS-S pseudo-typed particle cell entry (AID 1479149). For activity change, negative = inhibition: series mostly up to about 57 µM. Note: nearly all actives have a fitted effect of over 60% in size. Note: potency is the fitted concentration of half-maximal effect.
The nature of experiment [4]: Primary qHTS for Vero E6 cytotoxicity: counterscreen for inhibitors of SARS-S pseudo-typed particle cell entry (AID 1479150). Note: potency is the fitted concentration of half-maximal effect.
The target in experiment [5] is Calcium and integrin-binding protein 1 (Homo sapiens) (UniProt Q99828). In words: Primary qHTS for Identification of Calcium Integrin Binding Protein 1 (CIB1) Competitor (AID 1508620; active = well fitted inhibition curve with a large enough effect;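 note: GST tagged CIB1 binding a fluorescein labelled alphaIIb integrin peptide tracer; top concentration of the series differs between compounds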). The essentials:
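Fluorescence polarization competition: GST-tagged CIB1 (1 uM final) preincubated with compound 15 min at room temperature, then FITC-labelled alphaIIb peptide (100 nM final) added. After 15 min at room temperature, polarization read at Ex 480/Em 540.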

Records with an inconclusive call do not appear. Values without a mark were called inactive. Calls of active or inactive are those of the source. Unless noted, calls come from the whole dose curve.
% is set by controls: 0 for no effect and ±100 for the full control effect.

Chain of Calcium and integrin-binding protein 1 (Homo sapiens) (Q99828 whole entry, looked up): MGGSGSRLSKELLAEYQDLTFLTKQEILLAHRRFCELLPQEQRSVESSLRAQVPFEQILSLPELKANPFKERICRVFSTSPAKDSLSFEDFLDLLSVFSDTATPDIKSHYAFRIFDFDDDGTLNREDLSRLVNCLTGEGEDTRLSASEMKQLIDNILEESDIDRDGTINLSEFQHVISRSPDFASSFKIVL

With `C[C@@H]1CN(c2c(F)c(N)c3c(=O)c(C(=O)O)cn(C4CC4)c3c2F)C[C@H](C)N1`, the Potency result in experiment [1], in experiment [2], in experiment [3] and in experiment [4] was “inactive” in each case.
On to `Cc1c(C)c2c(c(C)c1OC(=O)c1cccnc1)CC[C@@](C)(CCC[C@H](C)CCC[C@H](C)CCCC(C)C)O2`, for which the Potency result in experiment [1], in experiment [2], in experiment [3] and in experiment [4] was “inactive” each time.
`NCCS`: the Potency entry in experiment [1], in experiment [2], in experiment [3] and in experiment [4] was “inactive” each time.
Consider `CCOc1cc2ncc(C#N)c(Nc3ccc(OCc4ccccn4)c(Cl)c3)c2cc1NC(=O)/C=C/CN(C)C`, for which, in experiment [2], the outcome was “inactive [at 11.4 µM]”. Further, the activity change, negative = inhibition in experiment [3] is -11.6% [at 11.4 µM]. In experiment [4], the activity change, negative = cytotoxicity was -35.9% [at 11.4 µM].
In the case of `CCCOC(=O)c1ccc(O)cc1`, the Potency result in experiment [2], in experiment [3] and in experiment [4] was “inactive” each time.
As to `Cc1cc(C(=O)NNCc2ccccc2)no1`, the Potency result in experiment [2], in experiment [3] and in experiment [4] was “inactive” throughout.
Turning to `CC(C)CCCC(C)CCCC(C)CCCCC(C)CCCC(C)CCCC(C)C` (stereo not drawn), the Potency entry in experiment [2], in experiment [3] and in experiment [4] was “inactive” in each case.
As to `CC(=O)Nc1ccc(O)cc1`, the Potency result in experiment [1], in experiment [2], in experiment [3] and in experiment [4] was “inactive” each time.
Turning to `Cn1cncc1[C@@](N)(c1ccc(Cl)cc1)c1ccc2c(c1)c(-c1cccc(Cl)c1)cc(=O)n2C`, the Potency entry in experiment [2] and in experiment [4] was “inactive” throughout.
In the case of `Cc1c(C(=O)Nc2ccc(N3C[C@@H](C)O[C@@H](C)C3)nc2)cccc1-c1ccc(OC(F)(F)F)cc1`, the Potency result in experiment [2] and in experiment [4] was “inactive” throughout. Also, the Potency in experiment [3] was 20 µM (active).
Consider `CCOP(=O)(OCC)C(C)NC(=O)N(CCCl)N=O` (stereo not drawn), for which the Potency entry in experiment [2], in experiment [3] and in experiment [4] was “inactive” throughout. In addition, the outcome in experiment [5] was inactive.
For the compound `Cc1nnc(C(C)C)n1C1CC2CCC(C1)N2CC[C@H](NC(=O)C1CCC(F)(F)CC1)c1ccccc1` (stereo partly drawn), the Potency entry in experiment [2], in experiment [3] and in experiment [4] was “inactive” each time.
With `CC(C)(C)c1cc(C(C)(C)C)c(NC(=O)c2c[nH]c3ccccc3c2=O)cc1O`, the Potency result in experiment [2], in experiment [3] and in experiment [4] was “inactive” each time.
With `CS(=O)(=O)Nc1ccc([N+](=O)[O-])cc1Oc1ccccc1`, the Potency entry in experiment [2], in experiment [3] and in experiment [4] was “inactive” throughout.
With `COc1cc2nccc(Oc3ccc(NC(=O)C4(C(=O)Nc5ccc(F)cc5)CC4)cc3)c2cc1OC`, the Potency entry in experiment [2] and in experiment [4] was “inactive” in each case.
On to `NCCCC(N)(C(=O)O)C(F)F` (stereo not drawn), for which the Potency result in experiment [1], in experiment [2], in experiment [3] and in experiment [4] was “inactive” throughout.
For `CNC(=O)c1cc(Oc2ccc(NC(=O)Nc3ccc(Cl)c(C(F)(F)F)c3)c(F)c2)ccn1`, the Potency in experiment [1] was 14.1 µM (active). Further, the Potency entry in experiment [2] and in experiment [4] was “inactive” in each case.
For `CC1=C(C/C=C(\C)CCC[C@H](C)CCC[C@H](C)CCCC(C)C)C(=O)c2ccccc2C1=O`, the Potency result in experiment [1], in experiment [2] and in experiment [4] was “inactive” in each case.
As to `C/C(=C1\CCOC(=O)S1)N(C=O)Cc1cnc(C)nc1N`, the Potency entry in experiment [1], in experiment [2], in experiment [3] and in experiment [4] was “inactive” in each case.
`CCCCCCCC(=O)OCC(O)CO` (stereo not drawn): the Potency result in experiment [1], in experiment [2], in experiment [3] and in experiment [4] was “inactive” throughout.
As for `C[C@H](CN1CCCC1)C(=O)c1ccc(C(F)(F)F)cc1`, the Potency result in experiment [1], in experiment [2] and in experiment [4] was “inactive” each time.
Turning to `Cc1ccc(C(=O)Nc2ccc(CN3CCN(C)CC3)c(C(F)(F)F)c2)cc1C#Cc1cnc2cccnn12`, the Potency in experiment [1] was 3.55 µM (active); in experiment [4], 22.4 µM (active).
With `NC1=NC(=O)N2CC12` (stereo not drawn), the Potency entry in experiment [1], in experiment [2], in experiment [3] and in experiment [4] was “inactive” each time. In addition, the result in experiment [5] was inactive.
As to `C=CCNC(N)=S`, the Potency result in experiment [1], in experiment [2], in experiment [3] and in experiment [4] was “inactive” throughout.
Turning to `CC(C)(C)NCC(O)c1ccc(O)c(CO)c1` (stereo not drawn), the Potency entry in experiment [1], in experiment [2], in experiment [3] and in experiment [4] was “inactive” in each case.
In the case of `CC(C)C[C@H](NC(=O)CNC(=O)c1cc(Cl)ccc1Cl)B(O)O`, the Potency result in experiment [1] was “inactive”. The Potency in experiment [3] is 0.794 µM (active).
`CCCS(=O)(=O)Nc1ccc(F)c(C(=O)c2c[nH]c3ncc(-c4ccc(Cl)cc4)cc23)c1F`: the Potency entry in experiment [2] and in experiment [4] was “inactive” throughout.
For the compound `COc1cc2c(cc1OC)CC(=O)N(CCCN(C)C[C@H]1Cc3cc(OC)c(OC)cc31)CC2`, the Potency entry in experiment [2], in experiment [3] and in experiment [4] was “inactive” in each case.
Consider `CC(C)(C)C(O)/C=C/c1ccc2c(c1)OCO2` (stereo not drawn), for which the Potency result in experiment [2], in experiment [3] and in experiment [4] was “inactive” in each case.
`N#CC[C@H](C1CCCC1)n1cc(-c2ncnc3[nH]ccc23)cn1`: the Potency entry in experiment [2], in experiment [3] and in experiment [4] was “inactive” throughout.
On to `Cc1cn(-c2cc(NC(=O)c3ccc(C)c(Nc4nccc(-c5cccnc5)n4)c3)cc(C(F)(F)F)c2)cn1`, for which the Potency entry in experiment [2], in experiment [3] and in experiment [4] was “inactive” throughout.
For `CC(=O)N[C@@H](Cc1ccc(O)cc1)C(=O)O`, the Potency entry in experiment [2], in experiment [3] and in experiment [4] was “inactive” throughout.
Consider `Clc1ccccc1CN1CCc2sccc2C1`, for which the Potency result in experiment [2], in experiment [3] and in experiment [4] was “inactive” each time.
Turning to `CC[C@H](Nc1ncnc2nc[nH]c12)c1nc2cccc(F)c2c(=O)n1-c1ccccc1`, the Potency entry in experiment [2], in experiment [3] and in experiment [4] was “inactive” in each case.
On to `C#CC(C)(CC)OC(=O)c1ccccc1C(=O)O` (stereo not drawn), for which the Potency entry in experiment [2], in experiment [3] and in experiment [4] was “inactive” throughout.
Consider `CNC(=O)c1ccc(N2C(=S)N(c3ccc(C#N)c(C(F)(F)F)c3)C(=O)C2(C)C)cc1F`, for which the Potency in experiment [1] was 8.91 µM (active). Moreover, the Potency result in experiment [2] and in experiment [4] was “inactive” throughout.
Turning to `CCN(CC)c1ccc(C(=C2C=CC(=[N+](CC)CC)C=C2)c2cc(S(=O)(=O)O)ccc2S(=O)(=O)[O-])cc1`, the Potency entry in experiment [1] and in experiment [3] was “inactive” throughout.
For `CC(=O)Oc1cccc(C)c1`, the Potency entry in experiment [1], in experiment [2], in experiment [3] and in experiment [4] was “inactive” each time.
For the compound `Cc1ccccc1N=Nc1ccc(N=Nc2c(O)ccc3ccccc23)c(C)c1`, the Potency result in experiment [2], in experiment [3] and in experiment [4] was “inactive” in each case.
With `C[C@@H]1CCN(C(=O)CC#N)C[C@@H]1N(C)c1ncnc2[nH]ccc12`, the Potency result in experiment [2], in experiment [3] and in experiment [4] was “inactive” each time.
In the case of `C[C@@H](N)C(=O)O`, the Potency result in experiment [2], in experiment [3] and in experiment [4] was “inactive” throughout.
For `CCN1CCN(c2cc3c(cc2F)c(=O)c(C(=O)O)cn3C2CC2)CC1`, the Potency result in experiment [1], in experiment [2], in experiment [3] and in experiment [4] was “inactive” each time.
As for `Oc1c(I)cc(I)c2cccnc12`, the Potency result in experiment [2] and in experiment [4] was “inactive” each time.
Turning to `O=C(c1cc(Cc2n[nH]c(=O)c3ccccc23)ccc1F)N1CCN(C(=O)C2CC2)CC1`, the Potency result in experiment [2] and in experiment [4] was “inactive” in each case.
